Common to all, as to conditions: mRNA level, 48 h; actives raise or lower the signal
Read-out in assay [1]: Caspase-3 (Homo sapiens) (UniProt P42574)
Description: LTEA_HepaRG_CASP3: Life Technologies and Expression Analysis (LTEA) Assay for cysteine-aspartic acid protease (CASP3) using HepaRG (AID 2283477). In outline: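 Transcript-level assay: CASP3 mRNA in human HepaRG after 48 h treatment, eight half-log concentrations from 100 uM in 0.5% DMSO, quantified by qRT-PCR.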

Read-out in assay [2]: Cytochrome P450 (CYP24A1), CYP24A1 (gene 1591)
Kind of assay: LTEA_HepaRG_CYP24A1: Life Technologies and Expression Analysis (LTEA) Assay for Cytochrome P450 (CYP24A1) using HepaRG (AID 2283478). Put shortly: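 Gene expression of CYP24A1 by TaqMan qRT-PCR in HepaRG after 48 h treatment, highest concentration 100 uM; activity fitted in both directions relative to DMSO vehicle.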

Read-out in assay [3]: Cytochrome P450 (CYP1A2), CYP1A2 (gene 1544)
Description: LTEA_HepaRG_CYP1A2: Life Technologies and Expression Analysis (LTEA) Assay for Cytochrome P450 (CYP1A2) using HepaRG (AID 2283479). In outline: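 In duplicate wells, HepaRG cultures maintained in 0.5% DMSO were treated 48 h across an 8-point, half-log series topping at 100 uM; phenobarbital (1 mM) served as induction control. Expression was read by qRT-PCR.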

Read-out in assay [4]: cysteine-aspartic acid protease (CASP8), CASP8 (gene 841)
Description: LTEA_HepaRG_CASP8: Life Technologies and Expression Analysis (LTEA) Assay for cysteine-aspartic acid protease (CASP8) using HepaRG (AID 2283480). In outline: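 CASP8 transcript measured by TaqMan qRT-PCR with ACTB/GAPDH/POLR2A normalization, after 48 h chemical exposure of HepaRG cells in serum-free induction medium. Eight concentrations, top 100 uM, half-log steps, 0.5% DMSO vehicle; fits in both directions versus DMSO.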

Read-out in assay [5]: Cytochrome P450 (CYP2B6), CYP2B6 (gene 1555)
Description: LTEA_HepaRG_CYP2B6: Life Technologies and Expression Analysis (LTEA) Assay for Cytochrome P450 (CYP2B6) using HepaRG (AID 2283481). Put shortly: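 Human HepaRG, 48 h dosing, 0.5% DMSO vehicle, top dose 100 uM. CYP2B6 transcript by qRT-PCR, housekeeping-normalized, bidirectional curve fit.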

Read-out in assay [6]: Cytochrome P450 2C19 (Homo sapiens) (UniProt P33261)
Description: LTEA_HepaRG_CYP2C19: Life Technologies and Expression Analysis (LTEA) Assay for CYP2C19 using HepaRG (AID 2283482). Put shortly:
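Endpoint: CYP2C19 mRNA change, bidirectional fit vs 0.5% DMSO. Cells: HepaRG, 48 h exposure, eight-point series topping at 100 uM. Quantitation: qRT-PCR normalized to ACTB, GAPDH, POLR2A.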

Read-out in assay [7]: CYP2C8 (gene 1558)
Description: LTEA_HepaRG_CYP2C8: Life Technologies and Expression Analysis (LTEA) Assay for CYP2C8 using HepaRG (AID 2283483). In outline: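 CYP2C8 expression measured by TaqMan qRT-PCR and normalized to three housekeeping genes. HepaRG cultures were treated for 48 h with an eight-point half-log series topping at 100 uM, vehicle 0.5% DMSO, duplicates; fitted both directions against DMSO.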

Read-out in assay [8]: CYP2C9 (gene 1559)
Description: LTEA_HepaRG_CYP2C9: Life Technologies and Expression Analysis (LTEA) Assay for CYP2C9 using HepaRG (AID 2283484). In outline:
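CYP2C9 transcript level, quantified by TaqMan qRT-PCR against three housekeeping genes, was fitted bidirectionally relative to 0.5% DMSO. HepaRG cultures were treated 48 h, in duplicate, at eight half-log concentrations topping at 100 uM.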

Read-out in assay [9]: CYP2E1 (gene 1571)
Kind of assay: LTEA_HepaRG_CYP2E1: Life Technologies and Expression Analysis (LTEA) Assay for CYP2E1 using HepaRG (AID 2283485). Put shortly: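 Assay uses 48 h exposure of HepaRG hepatic cells, eight concentrations to 100 uM. Expression of CYP2E1 is quantified by TaqMan qRT-PCR with ACTB, GAPDH and POLR2A normalization; curves fitted in both directions relative to vehicle.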

Read-out in assay [10]: CYP4A11 (gene 1579)
Description: LTEA_HepaRG_CYP4A11: Life Technologies and Expression Analysis (LTEA) Assay for CYP4A11 using HepaRG (AID 2283486). In outline:
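Human hepatic HepaRG cultures receive duplicate 48 h exposures across a concentration-response series topping at 100 uM. Expression changes in CYP4A11 are measured by qRT-PCR relative to DMSO controls.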

Read-out in assay [11]: DNA damage-inducible transcript 3 (DDIT3), DDIT3 (gene 1649)
Description: LTEA_HepaRG_DDIT3: Life Technologies and Expression Analysis (LTEA) Assay for DNA damage-inducible transcript 3 (DDIT3) using HepaRG (AID 2283488). Put shortly:
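Eight-point concentration-response (100 uM highest, half-log dilutions) in HepaRG, 48 h, duplicate wells. Endpoint: qRT-PCR mRNA, normalized (ACTB, GAPDH, POLR2A), bidirectional fitting with DMSO as baseline.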

Read-out in assay [12]: Pro-epidermal growth factor (Homo sapiens) (UniProt P01133)
Kind of assay: LTEA_HepaRG_EGF: Life Technologies and Expression Analysis (LTEA) Assay for Epidermal growth factor (EGF) using HepaRG (AID 2283489). In outline: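 Concentration-response mRNA assay: HepaRG cells dosed 48 h (max 100 uM, 0.5% DMSO), EGF measured by qRT-PCR and normalized to ACTB/GAPDH/POLR2A.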

Read-out in assay [13]: Early growth response protein 1 (EGR1) transcription factor, EGR1 (gene 1958)
Description: LTEA_HepaRG_EGR1: Life Technologies and Expression Analysis (LTEA) Assay for Early growth response protein 1 (EGR1) transcription factor using HepaRG (AID 2283490). In outline:
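EGR1 transcript levels quantified by qRT-PCR (Fluidigm arrays) against three housekeeping genes after 48 h chemical exposure of HepaRG cells. Eight-point half-log series topping at 100 uM, 0.5% DMSO vehicle, analyzed for gain or loss.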

Read-out in assay [14]: Ezrin (EZR), EZR (gene 7430)
Kind of assay: LTEA_HepaRG_EZR: Life Technologies and Expression Analysis (LTEA) Assay for Ezrin (EZR) using HepaRG (AID 2283491). Put shortly: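 Read-out is EZR transcript level by qRT-PCR, normalized to three housekeeping genes and fitted bidirectionally against the DMSO control. Human HepaRG cells received test chemicals for 48 h at eight half-log concentrations up to 100 uM in 0.5% DMSO.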

Read-out in assay [15]: Cytochrome P450 3A7 (Homo sapiens) (UniProt P24462)
Description: LTEA_HepaRG_CYP3A7: Life Technologies and Expression Analysis (LTEA) Assay for CYP3A7 using HepaRG (AID 2283492). In outline: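 qRT-PCR of CYP3A7 in HepaRG lysates after 48 h treatment; concentration-response (8 points, max 100 uM) analysed bidirectionally relative to 0.5% DMSO controls.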

Read-out in assay [16]: CYP3A5 (gene 1577)
Kind of assay: LTEA_HepaRG_CYP3A5: Life Technologies and Expression Analysis (LTEA) Assay for CYP3A5 using HepaRG (AID 2283493). Put shortly: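 Readout was CYP3A5 mRNA by qRT-PCR. HepaRG cultures were exposed for 48 h in serum-free induction medium to chemicals at up to 100 uM, and responses were fitted in both directions relative to DMSO vehicle.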

Read-out in assay [17]: Fatty Acid-Binding Protein 1 (FABP1), FABP1 (gene 2168)
Description: LTEA_HepaRG_FABP1: Life Technologies and Expression Analysis (LTEA) Assay for Fatty Acid-Binding Protein 1 (FABP1) using HepaRG (AID 2283494). In outline:
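FABP1 expression by TaqMan qRT-PCR, normalised to three housekeeping genes, in HepaRG cells after 48 h chemical treatment. Eight-point half-log series topping at 100 uM in 0.5% DMSO, duplicates; gain or loss fitted relative to vehicle.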

Read-out in assay [18]: Cytochrome P450 4A22 (Homo sapiens) (UniProt Q5TCH4)
Kind of assay: LTEA_HepaRG_CYP4A22: Life Technologies and Expression Analysis (LTEA) Assay for Cytochrome P450 4A22 (CYP4A22) using HepaRG (AID 2283495). Put shortly:
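Concentration-response (8 points, max 100 uM, 0.5% DMSO) in human HepaRG liver cells after 48 h exposure. CYP4A22 mRNA by TaqMan qRT-PCR with housekeeping-gene normalization.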

Read-out in assay [19]: Cytochrome P450 7A1 (Homo sapiens) (UniProt P22680)
Description: LTEA_HepaRG_CYP7A1: Life Technologies and Expression Analysis (LTEA) Assay for Cytochrome P450 7A1 (CYP7A1) using HepaRG (AID 2283496). In outline:
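Using 0.5% DMSO as vehicle and baseline, chemicals were tested in duplicate over an 8-point range from 100 uM on HepaRG cells for 48 h; qRT-PCR signals were normalised to ACTB, GAPDH and POLR2A.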

Read-out in assay [20]: Glutathione S-Transferase (GSTA2), GSTA2 (gene 2939)
Kind of assay: LTEA_HepaRG_GSTA2: Life Technologies and Expression Analysis (LTEA) Assay for Glutathione S-Transferase (GSTA2) using HepaRG (AID 2283497). Put shortly:
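GSTA2 transcript levels came from Fluidigm TaqMan qRT-PCR normalized to three housekeeping genes, fitted in both directions against DMSO. HepaRG cultures received chemicals for 48 h in serum-free induction medium (0.5% DMSO), 8 half-log concentrations up to 100 uM, duplicate.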

Molecules are shown by their SMILES. Calls of active or inactive are those of the source. The calls were made as follows: active = hit-call score of the fitted dose curve at least 0.9, where 1 is the maximum; inactive = score below 0.9.

Chain of Caspase-3 (Homo sapiens) (P42574 whole entry, looked up): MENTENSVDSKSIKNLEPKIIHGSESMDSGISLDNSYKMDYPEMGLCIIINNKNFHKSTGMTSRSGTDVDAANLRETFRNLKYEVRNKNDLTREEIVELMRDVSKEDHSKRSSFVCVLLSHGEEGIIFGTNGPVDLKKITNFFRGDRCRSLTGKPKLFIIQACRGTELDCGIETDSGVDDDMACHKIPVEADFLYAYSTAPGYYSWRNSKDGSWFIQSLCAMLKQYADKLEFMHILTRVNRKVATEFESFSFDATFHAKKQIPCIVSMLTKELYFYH
Chain of Cytochrome P450 3A7 (Homo sapiens) (P24462 whole entry, looked up): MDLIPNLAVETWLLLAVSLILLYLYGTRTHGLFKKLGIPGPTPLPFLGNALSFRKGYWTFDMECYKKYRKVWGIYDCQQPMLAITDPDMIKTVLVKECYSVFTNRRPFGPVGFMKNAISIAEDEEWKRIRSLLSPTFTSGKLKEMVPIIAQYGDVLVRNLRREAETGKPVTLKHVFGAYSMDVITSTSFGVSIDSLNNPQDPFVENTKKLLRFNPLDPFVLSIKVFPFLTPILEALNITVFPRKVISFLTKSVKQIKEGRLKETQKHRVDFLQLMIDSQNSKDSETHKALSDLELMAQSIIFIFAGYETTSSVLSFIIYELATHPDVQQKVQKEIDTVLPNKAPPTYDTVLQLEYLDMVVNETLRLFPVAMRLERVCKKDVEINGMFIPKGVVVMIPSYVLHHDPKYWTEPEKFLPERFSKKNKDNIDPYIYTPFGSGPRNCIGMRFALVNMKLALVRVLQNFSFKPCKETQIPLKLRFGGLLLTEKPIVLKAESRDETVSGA
Chain of Cytochrome P450 2C19 (Homo sapiens) (P33261 whole entry, looked up): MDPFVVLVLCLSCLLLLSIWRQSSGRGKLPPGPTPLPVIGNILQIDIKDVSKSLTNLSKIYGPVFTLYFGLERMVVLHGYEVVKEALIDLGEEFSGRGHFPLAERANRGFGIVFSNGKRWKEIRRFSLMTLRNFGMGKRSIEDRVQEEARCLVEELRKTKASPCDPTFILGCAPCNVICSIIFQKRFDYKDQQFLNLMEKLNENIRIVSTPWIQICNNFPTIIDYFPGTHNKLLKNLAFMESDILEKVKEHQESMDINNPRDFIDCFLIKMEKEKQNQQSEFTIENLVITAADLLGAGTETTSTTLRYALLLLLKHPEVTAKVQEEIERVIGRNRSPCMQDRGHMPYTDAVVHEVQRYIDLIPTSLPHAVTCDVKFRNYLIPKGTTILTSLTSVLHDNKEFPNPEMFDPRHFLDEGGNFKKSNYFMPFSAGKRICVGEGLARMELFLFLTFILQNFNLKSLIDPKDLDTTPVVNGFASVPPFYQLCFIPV

Regarding `OCCN(CCO)CCO`, the call in assay [1], in [2], in assay [3], in assay [4], in assay [6] and in [7] was inactive. For the same molecule, the molecule was called inactive in assay [8], in [9], in [10], in [11], in [12] and in assay [13]. The call in assay [14], in assay [15], in assay [16], in assay [17], in assay [18] and in assay [19] was inactive. Also, the call in assay [20] was inactive. For the same molecule, in [5], the half-maximal activity concentration (AC50) – broadly, the concentration at which the activity in the assay is half-maximal – was 21.1 µM (active).
For `Clc1cccc(Cl)c1`, the result in assay [1], in assay [2], in [3], in [4], in assay [5] and in [6] was inactive. Moreover, the outcome in assay [7], in assay [8], in assay [9], in assay [10], in assay [11] and in [12] was inactive. In addition, the molecule was classed as inactive in [13], in assay [14], in assay [15], in [16], in assay [17] and in assay [18]. The result in [19] and in assay [20] was inactive.
On to `O=C(N[C@H]1CN2CCC1CC2)c1ccc2c(c1)OCCO2`, for which the molecule was classed as inactive in [1], in assay [2], in assay [3], in assay [4], in assay [5] and in [6]. In addition, the outcome in assay [7], in assay [8], in assay [9], in [10], in [11] and in [12] was inactive. The outcome in assay [13], in assay [14], in assay [15], in assay [16], in assay [17] and in assay [18] was inactive. Besides, the outcome in [19] and in [20] was inactive.
Take `Oc1cc(Cl)c(Cl)cc1Cl`: the result in assay [1], in [2], in [3], in assay [4], in assay [5] and in assay [6] was inactive. In addition, the call in assay [7], in assay [8], in [9], in assay [10], in [11] and in [12] was inactive. For the same molecule, the result in assay [13], in assay [14], in [15], in assay [16], in assay [17] and in [18] was inactive. For the same molecule, the outcome in [19] and in assay [20] was inactive.

The values above are taken from PubChem BioAssay (EPA / NIEHS).
